Measurements as given in PubChem BioAssay AID2108 (National Center for Advancing Translational Sciences (NCATS), 2009).
Records with an inconclusive call do not appear. The source made the active and inactive calls. Calls follow the shape of the dose curve; as a rule, active = well fitted curve in the direction sought with a large enough effect; inconclusive = small, poorly fitted or top-dose-only effect, or effect the other way, or another doubt; inactive = no such curve, though single readings can be large or run the other way.

molecular target: Alpha-galactosidase A (Homo sapiens) (UniProt P06280); assay: Confirmation of Inhibitors of Human alpha-Galactosidase Using Spleen Homogenate; conditions: alpha-galactosidase enzyme activity; series mostly up to 56.2 µM
Method in brief: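 Human spleen homogenate (1 ug) with 1 mM 4-methylumbelliferyl-alpha-D-galactopyranoside in citrate-phosphate pH 5.0, 0.01% Tween-20, 37C 40 min; compounds 0.5 nM–58 uM final. Stopped at pH 10, fluorescence Ex 365/Em 440; AC50 from Hill fits.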

Chain of Alpha-galactosidase A (Homo sapiens) (P06280 32-429 limits assumed): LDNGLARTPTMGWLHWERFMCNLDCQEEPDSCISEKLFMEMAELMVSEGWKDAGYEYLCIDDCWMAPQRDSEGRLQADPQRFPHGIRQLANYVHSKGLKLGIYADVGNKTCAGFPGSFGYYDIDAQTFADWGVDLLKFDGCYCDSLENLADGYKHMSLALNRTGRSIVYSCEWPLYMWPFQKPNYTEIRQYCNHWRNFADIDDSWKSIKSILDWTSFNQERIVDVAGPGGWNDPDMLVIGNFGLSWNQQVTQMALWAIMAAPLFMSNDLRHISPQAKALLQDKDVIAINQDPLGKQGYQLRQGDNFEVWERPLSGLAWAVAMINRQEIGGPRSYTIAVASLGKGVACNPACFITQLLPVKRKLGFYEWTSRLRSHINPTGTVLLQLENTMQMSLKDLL

outcome, inactive:
O=C(NC1=NCCS1)C1Cc2ccccc2CN1C(=O)c1ccccc1 (stereo unspecified)
CC1CCc2nc(-c3cc4c(ccc5ccccc54)oc3=O)sc2C1 (stereo unspecified)
O=C(COC(=O)c1ccccc1Br)NCCc1ccc(F)cc1
CCOC(=O)Cc1csc(NC(=O)NC2(C(F)(F)F)Oc3cc(Cl)c(Cl)cc3O2)n1
O=C(CC(c1ccccc1)c1cc(Br)ccc1O)NCCN1CCOCC1 (stereo unspecified)
O=C(O)c1cc(NCc2c(F)cccc2Cl)ccc1N1CCOCC1
N#Cc1c(-c2ccc(F)cc2)cc(-c2cccnc2)nc1N
COc1cc(-c2cc(N3C(=O)Nc4ccccc4N3O)n[nH]2)cc(OC)c1OC
CC(=O)N1CCN(c2ccc(NCc3ccccc3)cc2)CC1
O=c1oc2ccc3ccccc3c2cc1-c1nc2c(s1)CCc1ccccc1-2
O=C1c2ccccc2NC(c2cccnc2)N1c1ccccc1F (stereo unspecified)
Cc1nnc(SCC(=O)Nc2ccc3c(c2)COC3=O)n1-c1ccccc1
Cc1ccccc1S(=O)(=O)N1CCOCC1
O=C(Nc1nnc(-c2cccc(F)c2)s1)Nc1ccccc1F
COC(=O)c1ccc(S(=O)(=O)N2CCOCC2)cc1
Cc1sc(-c2cc3cc(Cl)ccc3oc2=O)nc1-c1ccccc1
CC1=C(C(=O)Nc2ccccc2C)C(c2ccccn2)n2nc(SCc3ccccc3F)nc2N1 (stereo unspecified)
CC(=O)c1cccc(S(=O)(=O)N2CCOCC2)c1
O=C(O)Cn1nnnc1SCC(=O)Nc1ccc(OC(F)(F)F)cc1
COC(=O)c1cccc(S(=O)(=O)N2CCOCC2)c1
CC(=O)Nc1cccc2c1C(=O)NC2=O
Cc1ccc2nc(-c3ccccc3N)[nH]c2c1
CCC(=O)N1CCN(c2ccc(Cl)cc2NC(=O)c2ccc(N3CCCC3)c([N+](=O)[O-])c2)CC1
CC/C(=C(\c1ccccc1)c1ccc(OCCN(C)C)cc1)c1ccccc1
O=c1[nH]c2ccccc2nc1/C=C/c1ccc2c(c1)OCO2
COC(=O)CSc1cc([N+](=O)[O-])ccc1NC(=O)OC
COc1cccc2cc(-c3nc(-c4ccc(C)cc4)c(C)s3)c(=O)oc12
Nc1c(NCCN2CCOCC2)c2ccccc2oc1=O
C=CCn1c2ccccc2c2nnc(SCC(=O)NC(C(=O)OC)C(C)C)nc21 (stereo unspecified)
O=C(O)C[C@@H]1C(=O)O[C@@H]2C(COC(=O)c3cc(O)c(O)c(O)c3)O[C@@H](OC(=O)c3cc(O)c(O)c(O)c3)[C@@H](OC(=O)c3cc(O)c(O)c4c3[C@H]1[C@H](O)C(=O)O4)[C@H]2OC(=O)c1cc(O)c(O)c(O)c1 (stereo partly specified)
CCC1OC23CCCCC2C(C#N)(C(=N)O3)C1(C#N)C#N (stereo unspecified)
CCOc1cc(/C=C2\SC(N)=NC2=O)ccc1O
COCCNc1c(-c2ccc(O)cc2)nc2ccc(Cl)cn12
Cc1ccc(N2CC(C(=O)NCc3ccc(C)n3C)CC2=O)cc1 (stereo unspecified)
Cc1nnc(SCC(=O)Nc2nsc(-c3ccc(C(C)(C)C)cc3)n2)s1
Cc1oc2c(O)c(O)ccc2c(=O)c1-c1cnn(-c2ccccc2)c1
